High-throughput results from PubChem BioAssay.
Sampled rows, rich in hits. Any-hit rate of the full collection: about 2.1%.
PABP1 MLLE inh: inhibitors of PABP1 MLLE–PAM2 peptide binding, primary screen, biochemical, fluorescence polarization, FITC-PAM2, GST-MLLE; inhibition, % at 20 µM; AID 588489, 2011; 0.36% of 360,000 active; in the data active means inhibition above about 35%, passing the limit was not always enough;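 further: plate controls were DMSO wells with GST-MLLE for no effect and wells lacking GST-MLLE protein for full effect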
eIF4H inh: human eIF4H binding inhibitors, primary screen, translation initiation inhibitor project, biochemical, uHTS, fluorescence polarization. AID 2012, 2009. inhibition, % at 35 µM. Eukaryotic translation initiation factor 4H (Homo sapiens), Q15056. eIF4H fluorescence polarization binding assay. 0.94% of 290,000 active;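 further: calls also rest on retests at 20 µM and on dose response follow-up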
CendR NRP1 mod: modulators of CendR peptide binding to NRP-1, primary screen, biochemical, fluorescence polarization, uHTS; 0.85% of 360,000 active; FAM-RPARPAR peptide binding to NRP-1; inhibition, % at 25 µM; Neuropilin-1 (Homo sapiens), O14786;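 active means inhibition or corrected inhibition above about 18%, plus a signal ratio from 0.5 to 1.5, limit read from the data, passing the limit was not always enough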
Target sequence (O14786 whole entry, looked up): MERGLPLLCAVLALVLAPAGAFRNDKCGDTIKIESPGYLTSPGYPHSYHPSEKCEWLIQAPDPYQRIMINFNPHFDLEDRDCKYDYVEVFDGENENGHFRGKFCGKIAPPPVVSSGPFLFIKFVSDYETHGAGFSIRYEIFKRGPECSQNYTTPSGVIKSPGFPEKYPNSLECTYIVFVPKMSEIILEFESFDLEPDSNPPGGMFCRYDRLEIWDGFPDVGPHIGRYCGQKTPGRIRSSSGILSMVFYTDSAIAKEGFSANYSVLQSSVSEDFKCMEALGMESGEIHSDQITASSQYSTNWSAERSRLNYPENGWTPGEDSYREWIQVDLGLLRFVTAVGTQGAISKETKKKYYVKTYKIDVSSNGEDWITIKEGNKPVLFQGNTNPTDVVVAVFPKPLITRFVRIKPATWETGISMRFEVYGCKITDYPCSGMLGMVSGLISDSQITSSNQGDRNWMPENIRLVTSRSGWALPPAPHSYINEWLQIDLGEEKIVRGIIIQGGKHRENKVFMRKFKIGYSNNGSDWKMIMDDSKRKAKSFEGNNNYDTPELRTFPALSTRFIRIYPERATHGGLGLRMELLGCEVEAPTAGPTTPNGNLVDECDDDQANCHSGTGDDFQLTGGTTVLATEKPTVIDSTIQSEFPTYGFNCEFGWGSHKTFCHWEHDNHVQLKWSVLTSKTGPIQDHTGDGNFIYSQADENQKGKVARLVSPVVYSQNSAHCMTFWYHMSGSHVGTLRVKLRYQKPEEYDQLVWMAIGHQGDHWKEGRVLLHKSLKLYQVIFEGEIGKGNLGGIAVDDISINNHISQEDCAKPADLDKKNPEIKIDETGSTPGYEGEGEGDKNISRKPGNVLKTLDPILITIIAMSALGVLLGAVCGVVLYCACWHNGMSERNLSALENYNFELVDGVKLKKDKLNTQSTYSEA
PABP polyA inh: PABP poly(A) RNA binding inhibitors, primary screen, biochemical, fluorescence polarization, uHTS; Polyadenylate-binding protein 1 (Homo sapiens), P11940; inhibition, % at 35 µM; 1% of 290,000 active;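 further: calls also rest on retests at 20 µM and on dose response follow-up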
* marks the source's active call; other numbers are inactive results; ? = inconclusive; · = not tested or not shown; + = active, no number; ! = not confirmed by another sample. Unless noted, how the calls were made is not given here.

SMILES	PABP1 MLLE inh	eIF4H inh	CendR NRP1 mod	PABP polyA inh
COc1ccc(-n2nnnc2C(c2cccs2)N2CCN(C/C=C/c3ccccc3)CC2)cc1 (stereo not drawn)	0	·	-3	·
COc1cccc(/C=C/C(=O)c2ccc(NC3=NCCCS3)cc2)c1	-10	+	2	73*
CCN(CC(=O)Nc1cc(Cl)ccc1C)C(=O)COc1cccc2c1OC(C)(C)C2	-4	-1	7	-4
O=C(CCNc1ccc(Cc2ccncc2)cc1)c1ccc([N+](=O)[O-])cc1	40*	-11	10	-7
CNCc1ccccc1Sc1cc(O)ccc1O	45*	48	-11	-9
CC(Sc1nc(N)cc(=O)[nH]1)C(=O)Nc1ccc(N2CCOCC2)cc1 (stereo not drawn)	-13	·	-3	·
CCN(CC)S(=O)(=O)c1ccc(/C=C/C(=O)OCC(=O)NNC(=O)c2ccc(OC)cc2)cc1	-19	·	2	·
Fc1ccc(SCCc2ccncc2)cc1	43*!	-3	-12	-11
COc1ccc(CNCCCSc2ncccn2)c(OC)c1	-3	18	7	58
Cc1ccn2cc(CC(=O)O)nc2c1	18	?	-8	43*
CC(=O)Oc1ccccc1Cn1c(C)c(C(=O)NCc2ccc(Cl)c(Cl)c2)sc1=O	2	·	-2	·
CCn1c(N)c(C(=O)NCCCOC)sc1=S	21	1	-6	4
CCC(C)c1ccc(NC(=O)COc2c(F)c(F)c(C(F)(F)F)c(F)c2F)cc1 (stereo not drawn)	-7	+	4	117*
COc1ccc(C2NC(=O)c3ccccc3O2)cc1OC (stereo not drawn)	-3	-3	4	-10
O=C1C2C3C=CC(C4CC34)C2C(=O)N1/N=C/c1ccc(-c2ccc(F)cc2[N+](=O)[O-])o1 (stereo not drawn)	18	126	8	120
O=C(CCSc1ccc(Cl)cc1)NC1CCCCC1	14	-11	-5	-11
Oc1ccccc1N=Cc1ccc[nH]1	17	49*	-10	81*
CC(C)OC(=O)c1sc2nc(-c3ccccc3)ccc2c1N	13	2	-6	-4
C(=C\c1ccccc1)/CSc1ccccn1	-10	+	-7	57*
COc1ccc(NC(=O)CN2CCN(c3c(C)cc(C)cc3C)CC2)cc1	-11	0	37*	-6
Cc1ccccc1OCC(O)CNC1CCC(NCC(O)COc2ccccc2C)CC1 (stereo not drawn)	-12	1	20*	3
Cc1cccc2c(N=Nc3ccccc3)c(O)[nH]c12	-19	95*	107	57*
CN(c1ccc(OCC(=O)OCC(=O)Nc2ccc([N+](=O)[O-])cc2)cc1)S(=O)(=O)c1cccs1	-4	·	32*	·
COC(=O)CC1=C(C(=O)OC)C(c2ccncc2)C(C#N)=C(N)O1 (stereo not drawn)	3	109	13	105*
CCC(COC)NCc1cn(-c2ccc(F)cc2F)nc1-c1ccccc1C (stereo not drawn)	2	-3	26*	4
SMILES	PABP1 MLLE inh	eIF4H inh	CendR NRP1 mod	PABP polyA inh
O=C(Nc1ccc(N2CCN(C(=O)c3ccccc3)CC2)c(Cl)c1)c1ccco1	-7	-2	-7	-5
CCOC(=O)CSc1ccc(S(=O)(=O)N2CCCCC2)cc1[N+](=O)[O-]	-1	-1	6	90
CC(C)CC(=O)Nc1cccc(C(C)O)c1 (stereo not drawn)	·	+	·	55*
CN1CCN(S(=O)(=O)c2ccc(N3CCc4ccccc4C3)nc2)CC1	-11	-15	21*	-4
CC(C)c1nnc(N2C(=O)c3oc4ccccc4c(=O)c3C2c2ccco2)s1 (stereo not drawn)	-35	3	-7	7
Cc1nc(N)sc1-c1csc(N(C)c2ccc(O)cc2)n1	-9	92*	-10	70*
CCSc1nc2ccccc2n1Cc1ccccc1F	11	-4	17	-6
O=C(COC(=O)c1cncc(Br)c1)NCc1ccco1	7	97*	9	50*
CCO[C@@H]1c2c(ccc3ccc(=O)oc23)OC(C)(C)[C@@H]1O	9	·	32*	·
CC(=O)NCCN=C(C)c1sc2ccccc2c1O	35*	0	-3	1
COC(=O)c1ccc(CNC(=O)CNC(=O)c2sc3ccccc3c2Cl)cc1	-2	·	-24	·
CC(c1ccccc1)N1C(=O)c2cccnc2C1=O (stereo not drawn)	5	0	11	-6
COc1cccc(OCC(=O)NNC(=O)C(=O)Nc2ccc(OC)cc2OC)c1	2	-4	12	-5
COc1ccc(-c2ccc(-c3noc(-c4cccs4)n3)c(OC)n2)cc1	-47	29*	-51	50*
O=C(COC(=O)c1ccc(NS(=O)(=O)c2cccs2)cc1)NCc1ccco1	-6	100*	-33	64*
COc1ccc(S(=O)(=O)N(C)c2ccc(C(=O)NCc3ccccn3)cc2)cc1OC	-5	-10	-7	3
COc1ccc(NC(=O)c2cccc(Oc3ccccc3)c2)cn1	8	-4	-9	-2
CC1CC2C(C(O)CC3(C)C2CCC3(O)C(=O)CO)C2(C)C=CC(=O)C=C12 (stereo not drawn)	-1	·	-10	·
CC(OC(=O)c1ccc(NC(=O)CC#N)cc1)C(=O)Nc1ccc(Oc2ccccc2)cc1 (stereo not drawn)	-27	54*	-22	0
CCN1C(=O)/C(=C\c2ccc(-c3cccc(C(=O)OC)c3)o2)SC1=Nc1ccc(C(=O)O)cc1	·	26	·	9
CC1(C)CC(=O)/C(=C\c2cccc([N+](=O)[O-])c2)C(C)(C)N1	3	-2	31*	1
O=C1NC(c2ccccn2)Nc2sc3c(c21)CCC3 (stereo not drawn)	16	86	-6	57
CCOC(=O)C1=C(COC(=O)COc2cc(C)ccc2C)NC(=O)NC1C (stereo not drawn)	-6	·	3	·
O=C(Nc1ccc(F)c(S(=O)(=O)N2CCOCC2)c1)C1CCCCC1	-15	·	-2	·
O=C(Nc1ccccc1N1CCCC1)c1ccc(Br)o1	3	-4	-15	-1
SMILES	PABP1 MLLE inh	eIF4H inh	CendR NRP1 mod	PABP polyA inh
CCCCC1=CC2=CC(=O)C(C)(OC(=O)CC)C(=O)C2=CN1CCCCO (stereo not drawn)	45*	62	19	36
O=C(CCS(=O)(=O)c1ccc(Br)cc1)NCCC1=CCCCC1	0	64*	0	16
Cc1noc(C)c1S(=O)(=O)N(C)C[C@H]1OCc2cnnn2CCCC(=O)N([C@H](C)CO)C[C@H]1C	14	·	-2	·
CC1CCC2(CC1)NC(=O)N(CC(=O)Nc1sc3c(c1C(N)=O)CCC3)C2=O (stereo not drawn)	-53	76*	-77	3.7*
Cc1c(C(O)CN2CCN(Cc3ccc4c(c3)OCO4)CC2)c2ccccc2n1C (stereo not drawn)	-4	82*	2	81*
C=CCN(CC=C)C(=O)C1CC(=O)N(c2ccc(Br)cc2)C1 (stereo not drawn)	12	5	30*	-5
